# Measurements reported in PubChem BioAssay (NCATS).
# Inconclusive results are not listed. Active and inactive are the calls of the source. The call rests on the fitted dose curve; in most records, active means well fitted inhibition curve with a large enough effect; inconclusive means small, poorly fitted or top-dose-only effect; inactive means flat fitted curve, though single readings scatter.
# Target: Voltage-gated inwardly rectifying potassium channel KCNH2 (Homo sapiens) (UniProt Q12809)
# Assay: qHTS Assay for Small Molecule Inhibitors of the Human hERG Channel Activity (AID 588834);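 further: lower thallium flux fluorescence means stronger hERG block; nearly all actives have a fitted effect of over 50% in size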; on activity change, negative = inhibition: top concentration of the series differs between compounds
# Details: U2OS BacMam hERG, FluxOR thallium flux fluorescence; series mostly up to 46.1 µM; activity change, negative = inhibition: at the top concentration
# Outline: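 Blockade is seen as reduced FluxOR thallium-flux fluorescence in U2OS cells expressing hERG from a BacMam construct, in Opti-MEM with 2% FCS. Concentration-response data fitted to the Hill equation for AC50.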
# On the % scale 0 is the no-effect control and ±100 the full control effect; potency means the concentration at half of the fitted maximal effect.
# Chain of Voltage-gated inwardly rectifying potassium channel KCNH2 (Homo sapiens) (Q12809 whole entry, looked up): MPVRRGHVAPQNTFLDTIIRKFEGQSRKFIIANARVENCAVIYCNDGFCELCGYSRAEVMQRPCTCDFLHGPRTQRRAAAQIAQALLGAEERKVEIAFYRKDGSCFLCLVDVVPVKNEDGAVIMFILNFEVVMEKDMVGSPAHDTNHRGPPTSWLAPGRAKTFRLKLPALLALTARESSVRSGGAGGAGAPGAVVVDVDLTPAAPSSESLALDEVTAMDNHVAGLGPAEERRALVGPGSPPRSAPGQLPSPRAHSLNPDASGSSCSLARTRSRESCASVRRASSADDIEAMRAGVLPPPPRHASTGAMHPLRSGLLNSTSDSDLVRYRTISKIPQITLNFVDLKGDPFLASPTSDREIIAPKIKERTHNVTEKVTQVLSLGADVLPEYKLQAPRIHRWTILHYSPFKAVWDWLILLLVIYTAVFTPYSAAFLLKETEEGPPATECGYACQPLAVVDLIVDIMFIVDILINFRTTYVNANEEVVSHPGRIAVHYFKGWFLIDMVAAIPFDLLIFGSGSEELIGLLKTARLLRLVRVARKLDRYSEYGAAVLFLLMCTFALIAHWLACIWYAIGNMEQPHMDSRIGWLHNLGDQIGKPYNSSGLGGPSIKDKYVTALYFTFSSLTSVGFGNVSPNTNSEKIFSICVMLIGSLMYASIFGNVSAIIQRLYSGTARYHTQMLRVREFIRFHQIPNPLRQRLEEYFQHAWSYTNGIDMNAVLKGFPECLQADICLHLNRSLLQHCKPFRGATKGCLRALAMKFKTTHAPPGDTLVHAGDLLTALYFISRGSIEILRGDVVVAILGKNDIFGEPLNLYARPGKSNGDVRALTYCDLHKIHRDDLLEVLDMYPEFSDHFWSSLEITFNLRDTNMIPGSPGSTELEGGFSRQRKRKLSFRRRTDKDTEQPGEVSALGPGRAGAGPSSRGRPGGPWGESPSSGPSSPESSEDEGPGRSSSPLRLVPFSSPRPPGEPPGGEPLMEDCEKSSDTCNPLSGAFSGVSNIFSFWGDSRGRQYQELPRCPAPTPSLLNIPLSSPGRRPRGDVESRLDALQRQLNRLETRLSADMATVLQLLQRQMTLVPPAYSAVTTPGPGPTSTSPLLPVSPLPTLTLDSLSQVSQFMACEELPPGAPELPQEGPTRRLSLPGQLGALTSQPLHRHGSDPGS
Compound,"activity change, negative = inhibition",Potency
CC[C@H]1OC(=O)C[C@@H](O)[C@H](C)[C@@H](O[C@@H]2O[C@H](C)[C@@H](O)[C@H](N(C)C)[C@H]2O)[C@@H](CCN2C[C@H](C)C[C@H](C)C2)C[C@@H](C)C(=O)/C=C/C(C)=C/[C@@H]1CO[C@@H]1O[C@H](C)[C@@H](O)[C@@H](OC)[C@H]1OC,-4.74% (inactive),
CO[C@H]1C=CO[C@@]2(C)Oc3c(C)c(O)c4c(O)c(c(/C=N/N5CCN(C6CCCC6)CC5)c(O)c4c3C2=O)NC(=O)/C(C)=C\C=C[C@H](C)[C@H](O)[C@@H](C)[C@@H](O)[C@@H](C)[C@H](OC(C)=O)[C@@H]1C,-11% (inactive),
CC(C)C(=O)OCC(=O)[C@@]12O[C@H](C3CCCCC3)O[C@@H]1C[C@H]1[C@@H]3CCC4=CC(=O)C=C[C@]4(C)[C@H]3[C@@H](O)C[C@@]12C,,3.98 µM (active)
COc1cc([C@@H]2c3cc4c(cc3[C@@H](O[C@@H]3O[C@@H]5CO[C@@H](C)O[C@H]5[C@H](O)[C@H]3O)[C@H]3COC(=O)[C@H]23)OCO4)cc(OC)c1O,7.85% (inactive),
C=C(NC(=O)C(=C)NC(=O)c1csc(C2=N[C@@H]3c4csc(n4)[C@H]4NC(=O)c5csc(n5)[C@H]([C@](C)(O)[C@@H](C)O)NC(=O)[C@H]5CSC(=N5)C(=CC)NC(=O)C([C@@H](C)O)NC(=O)c5csc(n5)[C@]3(CC2)NC(=O)[C@H](C)NC(=O)C(=C)NC(=O)[C@H](C)NC(=O)C([C@@H](C)CC)NC2C=Cc3c([C@H](C)O)cc(nc3C2O)C(=O)O[C@@H]4C)n1)C(N)=O (stereo not given in full),-18.2% [at 20.6 µM] (inactive),
NCc1ccccc1CC(=O)N[C@@H]1C(=O)N2C(C(=O)O)=C(CSc3nnnn3CC(=O)O)CS[C@H]12,-2.34% [at 20.6 µM] (inactive),
CCCCCCC(O)C/C=C/CCCCCCCC(=O)O (stereo not given),17.1% (inactive),
CO[C@H]1C[C@H](O[C@H]2[C@H](C)[C@@H](O[C@@H]3O[C@H](C)C[C@H](N(C)C)[C@H]3OC(C)=O)[C@@H](C)C[C@]3(CO3)C(=O)[C@H](C)[C@@H](OC(C)=O)[C@@H](C)[C@@H](C)OC(=O)[C@@H]2C)O[C@@H](C)[C@@H]1OC(C)=O,2.74% [at 20.6 µM] (inactive),
C/C1=C2N=C(/C=C3N=C(/C(C)=C4\[N-][C@@](C)([C@@H]5N=C1[C@](C)(CCC(=O)NCC(C)OP(=O)(O)O[C@H]1[C@@H](O)[C@@H](n6cnc7cc(C)c(C)cc76)O[C@@H]1CO)[C@H]5CC(N)=O)[C@@](C)(CC(N)=O)[C@@H]4CCC(N)=O)[C@@](C)(CC(N)=O)[C@@H]\3CCC(N)=O)C(C)(C)[C@@H]/2CCC(N)=O.CC(=O)O.[Co] (stereo not given in full),2.33% (inactive),
CCCCCC(CC)COC(=O)CC(C(=O)OCC(CC)CCCC)S(=O)(=O)O (stereo not given),0.0918% (inactive),
CC[C@H]1OC(=O)[C@H](C)[C@@H](O[C@H]2C[C@@](C)(OC)[C@@H](O)[C@H](C)O2)[C@H](C)[C@@H](O[C@@H]2O[C@H](C)C[C@H](N(C)C)[C@H]2O)[C@](C)(O)C[C@@H](C)/C(=N\OCOCCOC)[C@H](C)[C@@H](O)[C@]1(C)O,-15.7% [at 20.6 µM] (inactive),
CCC(=O)O[C@]1(C(=O)CCl)[C@@H](C)C[C@H]2[C@@H]3C[C@H](F)C4=CC(=O)C=C[C@]4(C)[C@@]3(F)[C@@H](O)C[C@@]21C,-10.8% (inactive),
CO[C@@H]1[C@@H](O[C@@H]2O[C@H](C)[C@@H](O[C@H]3C[C@@](C)(O)[C@@H](OC(=O)CC(C)C)[C@H](C)O3)[C@H](N(C)C)[C@H]2O)[C@@H](CC=O)C[C@@H](C)C(=O)/C=C/C2OC2C[C@@H](C)OC(=O)C[C@H]1OC(C)=O (stereo not given in full),8.54% (inactive),
CC1(C)S[C@@H]2[C@H](NC(=O)C(C(=O)O)c3ccsc3)C(=O)N2[C@H]1C(=O)O (stereo not given in full),6.7% (inactive),
C=C1C(=CC=C2CCC[C@@]3(C)[C@@H]2CC[C@H]3[C@H](C)CCCC(C)C)C[C@@H](O)C[C@@H]1O,-3.34% (inactive),
N[C@H](C(=O)O)[C@@H]1CC(Cl)=NO1,15.1% (inactive),
COc1cc2c(cc1O)CCN[C@]21CS[C@@H]2c3c(OC(C)=O)c(C)c4c(c3[C@H](COC1=O)N1[C@@H]2[C@H]2c3c(cc(C)c(OC)c3O)C[C@@H]([C@@H]1O)N2C)OCO4,3.31% (inactive),
CC(=O)OCC(=O)[C@@]12OC3(CCCC3)O[C@@H]1C[C@H]1[C@@H]3CCC4=CC(=O)C=C[C@]4(C)[C@@]3(F)[C@@H](O)C[C@@]12C,-15.7% (inactive),
CC[N+](CC)(CC)CCC(O)(c1ccccc1)C1CCCCC1 (stereo not given),2.59% [at 20.6 µM] (inactive),
CCCCC(=O)N(Cc1ccc(-c2ccccc2-c2nn[nH]n2)cc1)[C@@H](C(=O)O)C(C)C,8.58% (inactive),
